The structures appear in SMILES notation. Hit rate of the full screen: of about 71,000 compounds, about 1,400 (2%) were called active. Where a call stands in place of a potency, no number is given. About 3% were inconclusive and are not listed. This excerpt belongs to a sample that is enriched for actives. A number with no mark means an inactive call. Calls follow the shape of the dose curve; as a rule, active = well fitted curve in the direction sought with a large enough effect; inconclusive = small, poorly fitted or top-dose-only effect; inactive = no such curve, though single readings can be large or run the other way.
Potency is read from the fitted curve at half-maximal effect.

The target in this test is Microtubule-associated protein tau (Homo sapiens) (UniProt P10636). Kind of test: qHTS Assay for Tau Filament Binding.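 Also: actives lower thioflavin S fluorescence by blocking filaments or displacing dye.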 The following applies: recombinant tau filaments, thioflavin S fluorescence, 15 h, filaments grown with octadecylsulfate alongside compound; series mostly up to 57.1 µM. An excerpt: NIH Molecular Libraries Screening Centers Network [MLSCN]
Microtubule-associated protein tau (Homo sapiens), sequence (P10636 whole entry, looked up): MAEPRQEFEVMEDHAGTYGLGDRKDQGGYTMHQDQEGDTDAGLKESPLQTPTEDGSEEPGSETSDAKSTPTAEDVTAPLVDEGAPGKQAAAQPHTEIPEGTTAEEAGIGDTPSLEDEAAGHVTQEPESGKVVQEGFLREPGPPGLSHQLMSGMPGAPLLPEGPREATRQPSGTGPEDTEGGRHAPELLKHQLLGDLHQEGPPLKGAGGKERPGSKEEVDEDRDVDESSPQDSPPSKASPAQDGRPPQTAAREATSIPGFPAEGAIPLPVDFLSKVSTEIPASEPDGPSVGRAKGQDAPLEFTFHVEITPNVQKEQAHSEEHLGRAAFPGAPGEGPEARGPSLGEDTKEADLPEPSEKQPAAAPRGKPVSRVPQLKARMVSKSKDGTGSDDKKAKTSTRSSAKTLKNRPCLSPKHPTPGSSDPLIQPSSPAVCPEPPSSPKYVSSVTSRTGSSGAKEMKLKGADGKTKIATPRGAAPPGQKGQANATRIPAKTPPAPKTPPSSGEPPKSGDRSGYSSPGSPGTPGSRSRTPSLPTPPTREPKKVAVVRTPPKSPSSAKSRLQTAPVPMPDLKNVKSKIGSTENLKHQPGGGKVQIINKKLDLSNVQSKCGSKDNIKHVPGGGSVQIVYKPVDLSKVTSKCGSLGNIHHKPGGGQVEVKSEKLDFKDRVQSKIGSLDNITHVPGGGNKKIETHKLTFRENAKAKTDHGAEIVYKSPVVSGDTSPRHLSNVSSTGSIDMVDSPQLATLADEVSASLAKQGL
NIH Chemical Genomics Center [NCGC]
Assay Provider: Jeffrey A. Kuret, Ohio State University
Tau monomers form filaments in vitro in the presence of anionic detergents or fatty acids. The dye Thioflavine S (ThS) binds to tau filaments and upon binding, increases in fluorescence several fold. Small molecules that displace ThS binding or prevent filament binding are identified by a reduction in ThS fluorescence. This assay used histidine-tagged, recombinant human tau protein containing the products of exons 2, 3, and 10 that was provided by Jeff Kuret, Ohio State University. To form filaments, 1 uM tau was incubated with 30 uM sodium octadecylsulfate (ODS) in reagent buffer (10 uM thioflavine S, 5 mM 1,4-dithioerythreitol (DTT), 100 mM sodium chloride, 10 mM HEPES pH 7.4) for 15 hrs at 37 C.
NCGC Assay Protocol Summary:
Assay Steps. Two uL/well of 2 uM tau in reagent buffer (10 uM thioflavine S, 5 mM DTT, 100 mM sodium chloride, 10 mM HEPES pH 7.4) was dispensed into solid black 1536-well plates. Twenty-three nL compound was transferred to the assay plate after which 2 uL/well of 60 uM ODS in reagent buffer was dispensed for a final assay volume of 4 uL /well. Following 15 hours of incubation at 37 C, fluorescence was detected by an Envision (Perkin Elmer) using 450/8 nm excitation and 510/23 nm emission.
Keywords: NIH Roadmap, MLSCN, MLI, MLSMR, qHTS, NCGC, Alzheimer's disease, Neurofibrillary lesions, tau, tubulin assembly, microtubule stability, cytoskeletal integrity, fibrillization, thioflavin dyes, Amyloidgenic
In the case of `COc1ccc(C(=O)N/N=C2/C(=O)c3c(C)cc(C)cc3CC2(C)C)cc1`, the Potency was 5.01 µM (active).
Still for that read-out and setting: as for `CCOc1ccccc1N=C1NC(=O)CS1`, the entry is “inactive”; as for `COc1cc(-c2nn3c(-c4cccc(C)c4)nnc3s2)cc(OC)c1OC`, “inactive”.
On the same count and under the same terms, the value for `COCCNc1ncnc2ccc(-c3ccccc3CN(C)C)cc12` was “inactive”; that for `O=C(Nc1ccccc1)Nc1ccccc1C(=O)NCc1ccco1` was “inactive”; that for `COCCn1c(=O)c(-c2cc(F)cc(F)c2)nc2cnc(N3CCNCC3)nc21` was 3.16 µM (active).
As for `CC(C)CSC[C@@H]1O[C@H](n2cnc3c(N)nccc32)[C@H](O)[C@@H]1O`, the activity change, negative = inhibition was -0.6% [at 11.4 µM].
On to `CCOc1cc(N2CCOCC2)c(OCC)cc1NC(=O)COc1cccc2cccnc12`, for which the Potency was 25.1 µM (active).
Same read-out and setting: the value for `O=c1c(CCc2ccccc2)nc2cnc(N3CCNCC3)nc2n1Cc1cccs1` was “inactive”; that for `CC(=O)N1CCC2(CC1)CCN(c1ccncc1)CC2` was “inactive”; that for `CCCCn1c(SCC(=O)NCC2CCCO2)nc2ccc(N3CCOCC3)cc2c1=O` (stereo not given) was 15.8 µM (active).
On to `CC1(CCC(=O)OC2CCCCC2)OCCO1`, for which the activity change, negative = inhibition was -1.1% [at 11.4 µM].
Regarding `Cc1cccn2c(=O)c3cc(C(=O)NCc4ccccn4)n(C)c3nc12`, the Potency entry was “inactive”.
Still for that read-out and setting: the value for `CCN(CC)CCN1C(=O)C(=O)/C(=C(/O)c2ccc(OC)c(OC)c2)C1c1ccccn1` (stereo not given) was 20 µM (active); that for `C=CCOC(=O)COCCC(C)C` was “inactive”.
On the same count and under the same terms, the value for `COc1ccccc1NC(=O)C1=C(C)NC2=C(C(=O)CCC2)C1c1ccc(C)o1` (stereo not given) was “inactive”; that for `CNC(=O)C1(C)C=CC2(CCCCC2)N1C(C)=O` (stereo not given) was “inactive”.
Same read-out and setting: as for `CCCCCCCCCCCC(=O)O`, the entry is “inactive”; as for `c1ccc(-c2cc(-c3nnc4sc(-c5ccccn5)nn34)[nH]n2)cc1`, 1 µM (active); as for `O=c1c(CCc2ccccc2)nc2cncnc2n1C1CC1`, “inactive”.
As to `CCCS(=O)(=O)Nc1c(C(=O)O)[nH]c2ccccc12`, the Potency is 25.1 µM (active).
Consider `C[C@@H]1O[C@@H](O[C@@H]2[C@@H](O)[C@H](OCCc3ccc(O)c(O)c3)O[C@H](CO[C@@H]3O[C@H](CO)[C@@H](O)[C@H](O)[C@H]3O)[C@H]2OC(=O)/C=C/c2ccc(O)c(O)c2)[C@H](O)[C@H](O)[C@H]1O`, for which the Potency entry is “inactive”.
As for `CCc1ccc(CCC(=O)Nc2ccc(S(N)(=O)=O)cc2)o1`, the Potency result was “inactive”.
The same measure, in the same setting: as for `COC(=O)c1ccc2c(=O)n(CC3CCCO3)c(=S)[nH]c2c1` (stereo not given), the entry is “inactive”.
For `Cc1ccc(/C(=C/CN2CCCC2)c2ccccn2)cc1`, the Potency entry is “inactive”.
The same measure, in the same setting: the value for `N#Cc1c(N)sc2c1CCN(C(=O)OCc1ccccc1)C2` was 15.8 µM (active).
Still for that read-out and setting: the value for `COC(=O)C1=C(C)NC2=C(C(=O)c3ccccc32)C1c1ccc(-c2ccc(C(=O)O)cc2)o1` (stereo not given) was 25.1 µM (active).
On the same count and under the same terms, the value for `c1ccc(CSc2nnc(-c3ccco3)n2Cc2ccccc2)cc1` was “inactive”; that for `COC(=O)C1(C)C=CC2(CCCCC2)N1C(C)=O` (stereo not given) was “inactive”.
Consider `Nc1cc(=O)nc(SCc2ccccc2)n1Cc1ccco1`, for which the Potency entry was “inactive”.
Consider `CC(Sc1nc2ccccc2c(=O)n1Cc1ccco1)C(=O)c1ccccc1` (stereo not given), for which the Potency result was “inactive”.
Still for that read-out and setting: the value for `CCn1c(=N)c(C(=O)NCCCOC)cc2c(=O)n3cccc(C)c3nc21` was “inactive”.
On the same count and under the same terms, as for `Clc1cccc(-c2nc3nc4ccccc4nc3n2Cc2ccco2)c1`, the figure is 15.8 µM (active); as for `CN1CCN(c2ccc(NC(=O)COc3ccc(Cl)cc3Cl)cc2)CC1`, “inactive”; as for `CCCC[C@H]1C(=O)N(c2ccccc2)N(c2ccc(O)cc2)C1=O`, “inactive”.
On the same count and under the same terms, as for `COC(=O)[C@@]1(Cc2ccc(F)cc2)[C@@H]2[C@@H](CC(=O)[C@H]2CC(=O)C(=O)N2CCCC2)CN1C(=O)c1ccccc1`, the entry is “inactive”; as for `C[N+](C)(C)CCCCCNCC12CC3CC(CC(C3)C1)C2`, 31.6 µM (active); as for `N#Cc1ccc(COC(=O)Cn2nnc(-c3ccccc3)n2)cc1`, “inactive”.
As for `O=C1NC(=O)[C@@](Cc2ccccc2)(c2cccnc2)N1`, the activity change, negative = inhibition is -0.4% [at 11.4 µM].
Consider `Cc1cccc(NC(=O)C2CCN(S(=O)(=O)c3cccc4cccnc34)CC2)c1`, for which the Potency result was “inactive”.
Regarding `Cc1cccc(C(=O)O)c1`, the Potency result was “inactive”.
The same measure, in the same setting: as for `Cc1nn(C(=O)c2ccoc2C)c(N)c1-c1ccccc1`, the entry is “inactive”.
With `CC(=O)OCC(COC(C)=O)OC(C)=O`, the Potency result was “inactive”.
As to `COC(=O)CCCCCN1C(=O)NC(c2ccc(-c3ccccc3)cc2)C(C(=O)OCc2ccccc2)=C1C` (stereo not given), the Potency result is “inactive”.
Take `CCC1(C)Cc2c(sc3nc4n(c(=O)c23)CCCS4)CO1` (stereo not given): the Potency entry is “inactive”.
With `COc1ccc(NC(=O)c2ccc(OC)cc2)cc1`, the Potency entry is “inactive”.
The same measure, in the same setting: the value for `COC(=O)Nc1ncc(CN2C(=O)c3ccccc3C2=O)s1` was “inactive”; that for `CCCCC(CC)CN` (stereo not given) was “inactive”.
Still for that read-out and setting: the value for `Cn1c(=O)c(CCc2ccccc2)nc2cnc(Nc3ccccc3)nc21` was “inactive”; that for `CC(=O)Oc1ccccc1C(=O)Nc1ncc([N+](=O)[O-])s1` was “inactive”.
Same read-out and setting: the value for `CC[C@@H]1Cc2cc(O)ccc2C2=C1c1ccc(O)cc1C[C@H]2CC` was 25.1 µM (active); that for `CCCC1CC(C)(C(=O)Cn2[nH]c(=O)ccc2=O)OC1=O` (stereo not given) was “inactive”; that for `O=C(O)c1nccnc1C(=O)Nc1ccc(Br)cn1` was “inactive”.
On to `NC[C@@H]1O[C@H](O[C@@H]2[C@H](O[C@@H]3O[C@H](CO)[C@@H](COC[C@H]4O[C@@H](CN)[C@@H](O)[C@@H](O)[C@@H]4N)[C@@H]3O)[C@@H](O)[C@@H](N)C[C@H]2N)[C@@H](N)[C@H](O)[C@@H]1O`, for which the Potency entry is “inactive”.
Still for that read-out and setting: the value for `CC(c1ccccc1)n1c(NCCCn2ccnc2)nc2c1c(=O)[nH]c(=O)n2C` (stereo not given) was “inactive”; that for `COC(=O)C1=C(C)NC(=O)NC1/C=C/c1ccccc1` (stereo not given) was “inactive”.
Same read-out and setting: the value for `COc1cccc(Cn2c(=O)c(C)nc3cnc(Oc4ccccc4)nc32)c1` was “inactive”; that for `Cc1c(C)c2c(c(C)c1O)CC[C@@](C)(CN1CCN(c3cc(N4CCCC4)nc(N4CCCC4)n3)CC1)O2` was 12.6 µM (active).
On the same count and under the same terms, the value for `O=Cc1c(Cl)cccc1Cl` was “inactive”; that for `CCCC(C(=O)NCc1ccco1)N(C(=O)CNS(=O)(=O)c1ccccc1)C1CCCC1` (stereo not given) was “inactive”.
As to `Oc1ccc(O)c2c(O)cccc12`, the Potency is 5.01 µM (active).
The same measure, in the same setting: the value for `C=C(C)C1CC=C(C)C(O)C1` (stereo not given) was “inactive”; that for `CCCCN(C)C(=O)c1ccc2c(c1)N(CC)C(=O)c1ccccc1S2(=O)=O` was “inactive”; that for `COc1ccc(CNC(=O)c2cc3c(=O)n4ccccc4nc3n(CC3CCCO3)c2=N)cc1` (stereo not given) was 2.51 µM (active).
Still for that read-out and setting: as for `COc1ccc(S(=O)(=O)Nc2ccc3c(c2)OCO3)cc1Cl`, the figure is 20 µM (active); as for `O=NO`, “inactive”; as for `Cc1nn2c3cc(N4CCOCC4)ccc3nc2c2ccccc12`, 12.6 µM (active).
The same measure, in the same setting: as for `CCOc1ccccc1C(=O)NCc1ccco1`, the entry is “inactive”; as for `O=C(CSc1nnc(-c2ccco2)o1)NCC(=O)c1ccccc1`, “inactive”.
Turning to `O=C(CSc1nnc(-c2cccnc2)n1Cc1ccco1)c1ccc(Cl)cc1`, the Potency result was “inactive”.

(Values after PubChem BioAssay AID596 (National Center for Advancing Translational Sciences (NCATS), 2007).)
